Screens (PubChem)
The full list was thinned out, with hits kept by preference.
KDM5B inh – inhibitors of human KDM5B histone demethylase; Q9UGL1; KDM5B demethylase, FDH-coupled NADH fluorescence (FDH is formaldehyde dehydrogenase); Potency, µM (top dose mostly 57.7 µM), usual class: inhibitors; hit rate 2.6% among 220,000; AID 1347165; active means well fitted inhibition curve with a large enough effect; further: nearly all actives have a fitted effect of over 70% in size
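Compound dilutions met 200 nM (final) KDM5BΔAP for 10 min at room temperature before substrate addition. The substrate mix held 12.5 µM H3K4me3 with cofactors 25 µM α-ketoglutarate and 50 µM Fe²⁺. NADH signal gain over 30 min defined activity.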
Hits are given with their value; . = inactive; ! = repeats disagree.

SMILES	KDM5B inh
CCOc1ccccc1CN1C[C@@H](CO)[C@H](c2ccccn2)C1	.
O=C1CCC2(CCCN(c3nc4ccccc4s3)C2)CN1Cc1cccnc1 (stereo not given)	.
O=C(CCC(=O)OCc1ccccc1Cl)Nc1ccc2c(c1)oc1ccccc12	.
CCOc1ccc(S(=O)(=O)N2CCN(C(C(=O)O)c3c[nH]c4ccccc34)CC2)cc1 (stereo not given)	.
COc1ccc(CNC(=O)N2CCCC(CN3CCCC3)CC2)cc1 (stereo not given)	.
COc1cc(CNc2nc(-c3c(C)noc3C)cc3cc(C)oc23)cc(OC)c1	32µM
COc1ccccc1CCC(=O)N[C@@H]1CN(c2ccncn2)C[C@H]1CO	.
Cc1cc(C(=O)NC2CCNCC2)c2c(C3CCNCC3)noc2n1	.
CCSC1=C(C#N)C(c2ccc(C)cc2)C2=C(CCCC2=O)N1 (stereo not given)	.
O=C(CN(C1CCCCC1)S(=O)(=O)c1ccc(Br)cc1)N1CCOCC1	.
O=C(O)COCC(=O)N[C@H]1CCN2C(=O)c3cc(-c4ccccc4F)ccc3NC(=O)[C@H]12	.
O=C(Cc1c[nH]c2ccccc12)NCC(=O)N1CCCCCNC(=O)CC1c1ccccc1 (stereo not given)	.
Cc1ccc2cc(-c3ccccc3)[nH]c2c1	.
O=S(=O)(c1ccccc1)c1nnn2c1nc(NC1CC1)c1ccccc12	.
Cc1ccc2c(c1)C(O)(CC(=O)c1ccccn1)C(=O)N2 (stereo not given)	.
Cc1ccc(Cn2c(C3CCN(C(=O)c4ccccc4)CC3)n[nH]c2=O)cc1	.
CCOCCOC(=O)c1nc2ccccc2nc1Nc1ccc(Cl)cc1	.
c1ccc(Nc2cc3c(cn2)CN(Cc2ccsc2)CCN3)cc1	40µM
COc1ccc(CN2CCOc3nc(-c4cc5ccccc5o4)ncc3C2=O)cc1	32µM
CCn1nc(C(=O)Nc2ccc3c(c2)CCC3)c2ccccc2c1=O	.
COc1ccc(N2CC3CCC(C2)N3Cc2cccc(-c3ccc(F)cc3F)c2)cc1	79µM
COc1ccc2ncc(C(=O)c3ccc(C)c(C)c3)c(N3CCOCC3)c2c1	.
CC(=O)Nc1ccc(NC(=O)COC(=O)c2c(-c3ccccc3)noc2C)cc1	.
O=C(NCc1ccc(F)cc1)c1nc2sccn2c1Br	.
Fc1ccc(NC(=S)N/N=C/c2ccc(C(F)(F)F)cc2)c(F)c1	.
SMILES	KDM5B inh
O=C(c1cccc(-n2cnnc2)c1)N(Cc1ccc2[nH]ccc2c1)C1CC1	.
CCc1nc2c(c(-c3ccc(OC)cc3)n1)CCN(C(=O)c1ccc(C)cc1)CC2	.
CSc1ccccc1C(=O)Nc1cccc(F)c1	.
Fc1ccc(CNc2cc3c(cn2)CN(Cc2ccncc2)CCN3)cc1	.
COc1cc(F)cc(-c2cnc3[nH]cc(CC(=O)N4CCOCC4)c3c2)c1	35.5µM
CNc1c(NC(=O)NC(C)C)c(=O)oc2ccccc12	.
Nc1nccc(N2CCC3(CCC(=O)N(CC4CCCO4)C3)CC2)n1 (stereo not given)	.
COc1ccc(CNC(=O)c2noc(-c3ccc4c(c3)OCO4)n2)cc1	28µM
CN1CCOc2nc(-c3cccc(OC(F)(F)F)c3)ncc2C1=O	.
O=C(N[C@H]1CCN2C(=O)c3cc(-c4ccc(Cl)cc4)ccc3NC(=O)[C@H]12)c1cccs1	32µM
COc1ccc(C(=O)/C=C/c2c(F)cccc2F)cc1CC(=O)O	.
COc1cccc(CC(=O)N2C[C@@H](CO)[C@H](c3ccccn3)C2)c1	.
O=C(c1ccc2cc[nH]c2c1)N1C[C@@H](CO)[C@H](c2nc(C3CC3)no2)C1	32µM
CC(=O)N1CCC(N2C[C@H](O)C[C@H]2c2nc(-c3cnccn3)no2)CC1	.
O=C(NC1CC1)C1CCc2nnc(-c3ccc(Cl)cc3Cl)n21 (stereo not given)	.
O=Cc1cccn1-c1ccc(I)cc1	.
Cn1cnc2c1c(=O)n(CC(=O)NCc1ccc(F)cc1)c(=O)n2C	.
c1ccc2c(-c3nc4ccncc4[nH]3)c[nH]c2c1	39.8µM!
COC(=O)CNC(=O)c1nc(-c2ccc(Cl)cc2Cl)c2cnccn12	79µM
COc1ccc(/C=C(/C#N)C(=O)Nc2cccc3ncccc23)cc1OC	.
Cn1c(C(=O)N2CCNc3cnc(Nc4ccccc4)nc3C2)cc2ccccc21	.
Cc1cc(NC(=O)c2ccc3nc(N4CCCCC4)sc3c2)ccc1Br	.
c1ccc(-c2ccn[nH]2)cc1	.
CCOc1ccccc1Nc1nc2c(S(=O)(=O)c3ccc(C)cc3)nnn2c2ccsc12	.
Cc1nc(-c2ccc(F)cc2)n(Cc2nc(-c3ccccc3)oc2C)c(=O)c1CCO	.
SMILES	KDM5B inh
CC1(C)CC(NC(=O)Nc2ccc(OC(F)F)c(Cl)c2)CC(C)(C)N1	.
CN1CCOc2c(C(=O)NCc3cccnc3)cc(-c3ccccc3)cc21	28µM
CC(OC(=O)C12CC3CC(CC(C3)C1)C2)C(N)=O (stereo not given)	.
COc1cccc(-n2nc(C(=O)Nc3cccc(C(F)(F)F)c3)c3ccccc3c2=O)c1	.
CN(C)c1cccc(Nc2cc3c(cn2)CN(Cc2ccccc2)CCN3)c1	.
COc1ncccc1-c1nc(-c2c(C)noc2C)cc2cc(C(C)C)oc12	32µM
NC(=O)NC(CC(=O)NC(Cc1ccccc1)c1ccccc1)c1ccccc1 (stereo not given)	.
O=C(c1ccccc1)N1CCCN(c2nccc(C(F)(F)F)n2)CC1	.
O=C(O)C1CC=CCC1C(=O)Nc1ccccc1C(F)(F)F (stereo not given)	.
COCCNC(=O)c1cc(-c2ccc(OC)cc2)nc2onc(C3CCNC3)c12 (stereo not given)	79µM
O=C(NCc1cccs1)c1nc(-c2cccc(C(F)(F)F)c2)c2ccccn12	.
CCC(C)Nc1nc(-c2ccc(NC(C)=O)cc2)cs1 (stereo not given)	.
CCOC(=O)c1cccc(NC(=O)N2CC[C@@H](CC(=O)NCCN(C)C)[C@@H](CC)C2)c1	.
CCN(CC)CC(C)OC(=O)c1ccccc1F (stereo not given)	.
COc1ccc(CCC(=O)N2CCN(c3ccc(OC)cc3)CC2)cc1	.
CC(C)(Oc1nn(CCOc2ccccc2)c2ccccc12)C(=O)NCc1ccncc1	.
O=C(CCn1c(=O)c2cccn2c2cccnc21)N1CCN(c2ccc(F)cc2)CC1	.
CC1=C/C(=N/N=C(c2ccccc2)c2ccccc2)CC1	.
Cc1c(-c2ccc(F)cc2)[nH]c2ccc(CNC(=O)c3cnn(C)c3)cc12	32µM
Cc1noc(-c2ccc(OC3CN(C(=O)CCCc4ccccc4)C3)cc2)n1	.
O=C(Nc1ccc(F)c(F)c1)c1ccc2ccccc2n1	.
Cc1nn(CC(=O)N2CCc3ccccc32)c(C)c1S(=O)(=O)N1CCCC(C(=O)NC2CC2)C1 (stereo not given)	.
